# Measurements as given in publication PMC5540273 (PLoS ONE, 2017).
# pKd: −log10 of the molar value.
# Legend:
# [1] = tested on: T1, VPS34
# T1 construct: gene PIK3C3
# [2] = tested on: AAK1; conditions: concentration: 1 μM, replicates: in singlicate; n = 1
# [3] = tested on: ABL1-nonphosphorylated; conditions: concentration: 1 μM, replicates: in singlicate; n = 1
# [4] = tested on: ABL1-phosphorylated; conditions: concentration: 1 μM, replicates: in singlicate; n = 1
# [5] = tested on: ABL2; conditions: concentration: 1 μM, replicates: in singlicate; n = 1
# [6] = tested on: T2, YSK4
# T2 construct: gene MAP3K19
# [7] = tested on: TNNI3K
# [8] = tested on: VRK2
# [9] = tested on: T3, YANK2
# T3 construct: gene STK32B
# [10] = tested on: TYRO3
# [11] = tested on: T4, YES
# T4 construct: gene YES1
# [12] = tested on: T5, VEGFR2
# T5 construct: gene KDR
# [13] = tested on: WNK4
# [14] = tested on: T6, p38-alpha
# T6 construct: gene MAPK14
# [15] = tested on: TYK2(JH1domain-catalytic)
# [16] = tested on: TXK
# [17] = tested on: ZAK
# [18] = tested on: T7, p38-gamma
# T7 construct: gene MAPK12
# 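Wherever %Inh is given: KINOMEscan kinase panel screen.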
# 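Wherever pKd is given: kd values determined as follow-up on hits from a single-replicate KINOMEscan panel screen.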
structure (smiles),measurement,setting,value
Cc1nn2c(=O)cc(N3CCOCC3)nc2n1Cc1cccc(Cl)c1Cl [GSK2342769],pKd,[1],9.37
same,%Inh,[2],14%
same,%Inh,[3],0%
same,%Inh,[4],0%
same,%Inh,[5],9%
CCn1c(-c2nonc2N)nc2ccccc21 [SB-693162/GW549034],pKd,[6],8.00
same,%Inh,[2],29%
same,%Inh,[3],53%
same,%Inh,[4],27%
same,%Inh,[5],0%
COC(=O)c1c(-c2ccccc2)c2cc(C)ccc2c(=O)n1Cc1ccccc1,%Inh,[2],1%
same,%Inh,[3],53%
same,%Inh,[4],0%
same,%Inh,[5],6%
COc1cccc(C2=C(N(C)c3ccccc3)C(=O)NC2=O)c1 [SB-334865],%Inh,[2],0%
same,%Inh,[3],5%
same,%Inh,[4],3%
same,%Inh,[5],14%
FC(F)(F)c1ccc(-c2ncn(CCCN3CCOCC3)c2-c2ccncc2)cc1 [SB-217780],%Inh,[2],7%
same,%Inh,[3],44%
same,%Inh,[4],0%
same,%Inh,[5],8%
Nc1ncnc2c1ncn2-c1cccc(F)c1 [SKF-97560],pKd,[7],< 5.00
same,%Inh,[2],0%
same,%Inh,[3],9%
same,%Inh,[4],14%
same,%Inh,[5],8%
CN1C(=O)C(Nc2cc(Cl)c(O)c(Cl)c2)=C(c2ccc(Cl)cc2)C1=O [SB-404321],pKd,[8],< 5.00
same,%Inh,[2],0%
same,%Inh,[3],30%
same,%Inh,[4],0%
same,%Inh,[5],0%
Nc1ncnc2c1ncn2-c1cccc2ccccc12 [SKF-97184],pKd,[9],< 5.00
same,%Inh,[2],0%
same,%Inh,[3],46%
same,%Inh,[4],26%
same,%Inh,[5],0%
COc1cc(OC)cc(-c2cc3cnc(N)nc3nc2NC(=O)NC(C)(C)C)c1,pKd,[10],< 5.00
same,pKd,[11],< 5.00
same,%Inh,[2],15%
same,%Inh,[3],39%
same,%Inh,[4],0%
same,%Inh,[5],0%
O=c1cc(N2CCOCC2)nc2n(Cc3ccc(F)c(Cl)c3)ccn12 [GSK2297099],pKd,[1],7.82
same,%Inh,[2],24%
same,%Inh,[3],0%
same,%Inh,[4],0%
same,%Inh,[5],0%
Cc1cccc(-c2nc(Nc3ccc4c(cnn4C)c3)c3ccccc3n2)n1 [GW876731],%Inh,[2],0%
same,%Inh,[3],0%
same,%Inh,[4],0%
same,%Inh,[5],0%
O=C(Nc1n[nH]c2nc(-c3ccccc3)c(Cl)cc12)C1CC1 [SB-734909],pKd,[6],5.11
same,%Inh,[2],28%
same,%Inh,[3],76%
same,%Inh,[4],57%
same,%Inh,[5],0%
COc1cc2nccc(Nc3ccc(OCc4ccc(NC(C)=O)cc4)cc3)c2cc1OC.Cl [GW440135],pKd,[12],7.28
same,%Inh,[2],0%
same,%Inh,[3],17%
same,%Inh,[4],0%
same,%Inh,[5],4%
OCCCNc1nccc(-c2c(-c3cccc(C(F)(F)F)c3)nn3cc(C(F)(F)F)ccc23)n1 [GW630813],pKd,[13],< 5.00
same,pKd,[14],5.89
same,%Inh,[2],0%
same,%Inh,[3],0%
same,%Inh,[4],0%
same,%Inh,[5],0%
COc1ccc(Nc2nccc(N3CCC(NS(=O)(=O)c4ccc(NC(C)=O)cc4)C3)n2)cc1 (centres unmarked) [GSK1379729],pKd,[7],< 5.00
same,pKd,[15],7.07
same,pKd,[1],7.01
same,pKd,[14],< 5.00
same,%Inh,[2],0%
same,%Inh,[3],0%
same,%Inh,[4],0%
same,%Inh,[5],20%
O=C(NCc1cccs1)c1cc(C(=O)c2c(Cl)cccc2Cl)c[nH]1 [GW823670],%Inh,[2],0%
same,%Inh,[3],18%
same,%Inh,[4],27%
same,%Inh,[5],0%
COc1cccc(C2=C(Nc3cccc(C(=O)O)c3)C(=O)NC2=O)c1 [SB-390770],%Inh,[2],3%
same,%Inh,[3],0%
same,%Inh,[4],0%
same,%Inh,[5],6%
COc1cc(Nc2nccc(N3CCC(NC(=O)C4COc5ccccc5O4)C3)n2)cc(OC)c1OC (centres unmarked) [GSK1379761],pKd,[15],5.82
same,%Inh,[2],66%
same,%Inh,[3],0%
same,%Inh,[4],0%
same,%Inh,[5],3%
COc1ccc(-c2cc3c(C)nc(N)nc3n([C@H]3CC[C@H](OCCO)CC3)c2=O)cn1,%Inh,[2],0%
same,%Inh,[3],0%
same,%Inh,[4],0%
same,%Inh,[5],0%
O=C(Nc1ccc2c(c1)OCO2)NC1CCN(c2ccnc(NCc3ccc(F)cc3)n2)CC1 [GSK1379859],%Inh,[2],0%
same,%Inh,[3],0%
same,%Inh,[4],0%
same,%Inh,[5],0%
Nc1nc(-c2ccccc2F)c(-c2ccnc3ccccc23)s1 [GW560459],pKd,[7],< 5.00
same,pKd,[14],6.62
same,%Inh,[2],12%
same,%Inh,[3],0%
same,%Inh,[4],0%
same,%Inh,[5],3%
O=C(NCCNc1ccnc(Nc2ccc(F)cc2)n1)Nc1ccc2c(c1)OCO2 [GSK1379882],pKd,[16],< 5.00
same,pKd,[17],< 5.00
same,%Inh,[2],20%
same,%Inh,[3],0%
same,%Inh,[4],0%
same,%Inh,[5],0%
COc1cccc(-n2cnc3c(N)ncnc32)c1 [SKF-97416],pKd,[15],< 5.00
same,%Inh,[2],0%
same,%Inh,[3],56%
same,%Inh,[4],46%
same,%Inh,[5],8%
COc1ccc(-c2cc3c(C)nc(N)nc3n([C@H]3CC[C@H](O)CC3)c2=O)cn1,pKd,[18],< 5.00
same,%Inh,[2],0%
same,%Inh,[3],0%
same,%Inh,[4],0%
same,%Inh,[5],0%
